# These entries were drawn from the full list.
# aSyn 5UTR act – Activators via SNCA 5'UTR binding, MLPCN; alpha-synuclein 5'UTR reporter, activators screen; activity score, % (tested at 7.5 µM), hits read low; 7.1% of 300,000 active; in the data active means activity score below about -60%
# The depositor's hits bear a star.
SMILES,aSyn 5UTR act
O=S(=O)(/C=C/c1ccccc1)Oc1ccccc1,-80*
COc1ccc(-c2cc3ncc(-c4ccccc4)c(N)n3n2)cc1,-96*
COc1ccc2[nH]c(=O)c(-c3noc(-c4ccccc4)n3)cc2c1,-121*
COC(=O)c1c(NC(=O)c2nc3ccccc3s2)sc2c1CC(C)(C)NC2(C)C,104
O=C(NC1=NCCS1)c1ccc(Br)s1,-171*
COc1ccc(C(=O)c2ccc(N(C)C)cc2)c2ccccc12,74
CCC(C)NS(=O)(=O)c1ccc(NC(=O)C(Sc2ccccc2)c2ccccc2)cc1 (stereo not given),56
Cc1cc[n+](C2=C([O-])c3ccccc3C(=O)/C2=N\S(=O)(=O)c2cccs2)cc1C,74
CCOC(=O)c1sc(=NC(=O)c2cccs2)n(C)c1C,-122*
FC(F)(F)c1ccccc1/C=N/Nc1ccccn1,-94*
CCOC(=O)c1cnc(-n2nc(C)cc2C)nc1NNc1nc(-c2ccccc2)cc(-c2ccccc2)n1,82
C#CCOCCOCCOCCNc1nc(N2CCN(C(=O)CCCCCCCCCCNC(=O)[C@H](CCCCN)n3cc(C[C@@H](C)CC)nn3)CC2)nc(N2CCN(C(=O)CCCCCCCCCCNC(=O)[C@H](CCCCN)n3cc(C[C@@H](C)CC)nn3)CC2)n1,107
Cc1ccc(-n2ncc3c(NNC(=O)c4ccco4)ncnc32)cc1Cl,-166*
CC(C)NC(=O)c1cc(-c2ccco2)on1,-139*
COc1ccc(Cl)cc1NC(=O)C1Cc2ccccc2CN1S(C)(=O)=O (stereo not given),54
COC(=O)c1ccc(N=Cc2c(C(F)(F)F)[nH][nH]c2=O)cc1,-135*
O=c1c(-c2ccc(Cl)cc2)cnc2n1CCS2,-83*
COc1ccc2[nH]c(-c3cccc(F)c3)cc(=O)c2c1,63
COc1ccc(Cn2c(SCC#N)nc3ccc(N4CCOCC4)cc3c2=O)cc1,-88*
COc1ccc(NC(=O)Nc2ccccc2SC)cc1,-113*
Clc1ccc(-c2nnc(N3CCOCC3)o2)cc1,-71*
N/C(=N\OC(=O)c1ccc([N+](=O)[O-])cc1)c1cccnc1,-92*
C(=C\c1ccccc1)/C=N/Nc1nc2ccccc2s1,-191*
COc1cc2ccccc2cc1C(=O)Nc1ccc(N2CCN(C)CC2)cc1,-176*
CN(C)CCN(C(=O)c1ccc(N2C(=O)CCC2=O)cc1)c1nc2cc3c(cc2s1)OCCO3,-75*
SMILES,aSyn 5UTR act
CN(C)/N=C/C=C1\CCC/C(=C/c2cccs2)C1=O,-173*
COc1ccc(CCC(=O)NCCS(=O)(=O)N2CCN(c3ccccc3OC)CC2)cc1,-112*
Clc1nc(-c2ccccc2)ncc1Oc1ccccc1,-64*
c1ccc2sc(NC3=NCN(CC4CCCO4)CN3)nc2c1 (stereo not given),-86*
Cc1cc(C)nc(NC(=O)c2c(F)c(F)c(F)c(C(=O)Nc3cc(C)cc(C)n3)c2F)c1,-70*
C(/C=C/c1ccccc1)=N/N1CCN(c2ccccc2)CC1,-136*
COc1cc(CNC(=O)c2cccc(COc3ccc(Cl)cc3)c2)cc(OC)c1,-77*
COc1ccccc1-c1nnc(Sc2nc([N+](=O)[O-])nn2C)o1,-83*
O=C(Oc1ccc(-c2cnc3ccccc3n2)cc1)c1ccc(Cl)c([N+](=O)[O-])c1,-129*
Cc1ccc(O)c(C(=O)/C=C/c2ccc3c(c2)OCCO3)c1,-82*
O=C(Nc1ccc(NC(=O)C2CC2)cc1)c1cccs1,-169*
Cn1cccc1C1C=C(c2ccc(C(C)(C)C)cc2)Nc2ncnn21 (stereo not given),-114*
CCOC(=O)CSc1nc2ccc(N3CCOCC3)cc2c(=O)n1Cc1ccc2c(c1)OCO2,-82*
O=[N+]([O-])c1cc(-c2n(-c3ccccn3)c3ccccc3[n+]2-c2ccccn2)ccc1Cl,-88*
CC(C)NC(=S)NC(=O)/C=C/c1ccc(F)cc1,-64*
COc1cccc(NC(=O)c2ocnc2C)c1,-81*
O=C(N/N=C1\CCc2ccccc21)c1ccncc1,-160*
N/C(=N\OC(=O)c1ccoc1)c1ccc(Br)cc1,-111*
O=C(O)CC/C(=N/NC(=O)c1cccs1)c1ccccc1,-167*
O=C(c1ccccc1Sc1c(Cl)cccc1[N+](=O)[O-])N1CCOCC1,-74*
COCC(C)NC(=O)c1cc(-c2ccccc2OC)on1 (stereo not given),-102*
O=C(Nc1nnc(-c2ccco2)s1)C1CCCCC1,-95*
Cc1ccccc1CN1CCN(c2nc3ccccc3s2)CC1,-146*
CC(C)(C)c1cc(NCCCn2ccnc2)n2ncc(-c3ccccc3)c2n1,-149*
O=C(NC1CCCCCCC1)c1ccccc1O,-175*
SMILES,aSyn 5UTR act
Clc1ccc(-c2csc(N/N=C/c3ccco3)n2)cc1,-156*
CCCCOc1ccc(C(=O)Nc2ccc3c(c2)OCO3)cc1,-93*
COc1ccc(-c2nnc(N(C)C(=O)c3ccno3)s2)cc1,-138*
CC(=O)Nc1ccc(Nc2c3c4c(cccc4n(C)c2=O)C(=O)c2ccccc2-3)cc1,59
Cc1cccc(NC(=O)c2ccc3nccnc3c2)n1,-76*
CC(C)c1ccc(/C=N/NC(=O)CCNC(=O)c2ccccc2)cc1,-63*
O=C(CSc1nnc(-c2ccco2)n1Cc1ccccc1)c1ccccc1,-104*
COc1ccccc1OCC(=O)Nc1ccc2c(c1)OCCO2,-89*
CCOc1ccc2nc(NC(=O)c3ccccn3)sc2c1,80
Cc1cccc(CCNc2nc3ccc(C)cc3n3cnnc23)c1,-156*
CCCc1ccc2oc(C(=O)NCCc3cnn(C)c3)c(C)c2c1,-182*
Cc1nnc(NCCc2ccccc2)c2ccccc12,-86*
COCCn1c(=O)c2c(nc3n2CC(C)CN3CCc2ccccc2)n(C)c1=O (stereo not given),67
O=c1[nH]c(/C=C/c2ccccn2)nc2ccccc12,-176*
Cc1csc(NC(=O)c2nn(C)c(C)c2[N+](=O)[O-])n1,-123*
COc1cccc(NC(=S)/C(=C(\[O-])c2ccc(OC(F)F)cc2)[n+]2ccccc2)c1,-66*
C1=C(CCNc2ncnc3nc[nH]c23)CCCC1,-116*
O=C(c1cc(-c2ccc(Cl)c(Cl)c2)on1)N1CCCCC1,-193*
Cc1cccc(OCc2n(CC(=O)OC3CC(C)CCC3C(C)C)c3ccccc3[n+]2C)c1 (stereo not given),60
O=C(Nc1ccc(Cl)cc1)Nc1ccc(Br)cn1,-103*
Cc1ccc(COn2c(-c3ccc(Cl)cc3)nc3ccc([N+](=O)[O-])cc32)cc1,-198*
Cc1ccc(N2CCN(C(=O)c3cc(C(=O)c4ccccc4C)c[nH]3)CC2)c(C)c1,58
CC1CCCN(c2ncnc3c2cnn3-c2ccc(Cl)cc2)C1 (stereo not given),98
COc1ccc(Nc2cc(Nc3ccccc3)ncn2)cc1,-81*
COc1ccccc1NC(=O)Cn1nnc(C(=O)NCc2cccs2)c1N,86
SMILES,aSyn 5UTR act
CC1=CC2=NC(=O)/C(=C\c3cccn3CCOc3ccc(C)c(C)c3)C(=N)N2O1,-95*
O=C(Nc1cccc(Cl)c1)c1ccc2c(=O)n3c(nc2c1)CCCCC3,-217*
O=C(Cc1ccc(Br)cc1)N1CCCCCC1,-176*
O=C(Nc1ccc(Cl)cc1)Nc1cccc2nsnc12,-126*
O=C(Nc1ccc2nccnc2c1)Nc1ccccc1Cl,-90*
O=C(Nc1ccc(Cl)cn1)c1ccc2ccccc2n1,-96*
CN(C)C(=O)c1cc(C(=O)c2ccc(C(F)(F)F)cc2F)c[nH]1,-68*
Cn1c(C(=O)NCc2ccccn2)cc2c(=O)n3ccccc3nc21,-89*
COc1ccc(/C=N/Nc2nncc3ccccc23)c(OC)c1,-159*
CCC(=O)Nc1nc2ccccc2n1Cc1ccc(Cl)cc1,72
Cc1ccc(NC(=O)c2ccc3c(c2)OCCO3)cc1S(=O)(=O)Nc1cccc(Cl)c1,-95*
